Reference: PubChem BioAssay (NCI)
About 79,000 compounds went through this panel and 15% of them were active in at least one assay; those are over-represented in the sample as a whole. Active and inactive are the calls of the source. Cut-off read from the data, not from the text of the source: active = growth inhibition above about 70%; inactive = the rest.

Columns and labels:
[1] = NCI Yeast Anticancer Drug Screen. Data for the mec2-1 strain (AID 157); settings: S. cerevisiae mec2-1 strain, active compounds read high
How it was run: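 Readout is yeast growth inhibition, normalised to vehicle-treated controls, in the mec2-1 strain exposed to compound.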

[2] = NCI Yeast Anticancer Drug Screen. Data for the rad14 strain (AID 159);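 note: 0% = growth of vehicle-treated control cultures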; settings: S. cerevisiae rad14 strain growth inhibition, active compounds read high
How it was run: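 A mutant yeast strain defective in DNA damage repair is treated with compound; inhibition of its growth is scored against untreated, vehicle-exposed cultures.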

[3] = NCI Yeast Anticancer Drug Screen. Data for the sgs1 mgt1 strain (AID 161);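 note: 0% = growth of cultures given vehicle only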; settings: S. cerevisiae sgs1 mgt1 strain, active compounds read high
How it was run: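 Percent growth inhibition was derived by comparing compound-exposed mutant yeast with vehicle-exposed cultures. The strain carries alterations in DNA damage repair.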

[4] = NCI Yeast Anticancer Drug Screen. Data for the CLN2oe strain (AID 163);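 note: 0% = growth of vehicle-only control cultures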; settings: S. cerevisiae CLN2oe strain, active compounds read high
How it was run: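 Values reflect how much compound exposure reduced yeast growth, referenced to vehicle-exposed cells. Assay organism is a strain with a defined genetic change affecting cell-cycle control.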

[5] = NCI Yeast Anticancer Drug Screen. Data for the cln2 rad14 strain (AID 165);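 note: 0% = growth equal to vehicle treated cultures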; settings: S. cerevisiae cln2 rad14 strain, active compounds read high
How it was run: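 Relative to vehicle controls, growth inhibition of compound-treated cln2 rad14 yeast was recorded.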

[6] = NCI Yeast Anticancer Drug Screen. Data for the bub3 strain (AID 167); settings: S. cerevisiae bub3 mutant strain, active compounds read high
How it was run: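 Steps: expose the mutant yeast strain to compound; grow alongside vehicle-treated cultures; measure growth; express inhibition against the vehicle cultures.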

[7] = NCI Yeast Anticancer Drug Screen. Data for the wt2 strain (AID 169);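 note: 0% = growth of vehicle-treated yeast cultures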; settings: S. cerevisiae wt2 strain growth inhibition, active compounds read high
How it was run: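 Values express reduction in yeast growth under compound treatment, referenced to vehicle-treated cells.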

[8] = NCI Yeast Anticancer Drug Screen. Data for the mlh1 strain (AID 171);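 note: 0% = growth of vehicle-treated control cultures of the same strain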; settings: S. cerevisiae mlh1 strain growth inhibition, active compounds read high
How it was run: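 Steps: expose the defined-mutant yeast strain to compound; expose a parallel culture to vehicle; measure growth; express compound effect as inhibition relative to the vehicle culture.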

[9] = NCI Yeast Anticancer Drug Screen. Data for the sgs1 strain (AID 173);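 note: 0% = growth of vehicle-only control cultures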; settings: S. cerevisiae sgs1 mutant, active compounds read high
How it was run: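 Treat defined-mutant yeast with compound; measure growth; calculate inhibition relative to vehicle-treated cells.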

[10] = NCI Yeast Anticancer Drug Screen. Data for the mlh1 rad18 strain (AID 175); settings: S. cerevisiae mlh1 rad18 strain growth inhibition, active compounds read high
How it was run: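 Test agents were incubated with a yeast strain of defined genotype (DNA damage repair defect). Inhibition of growth was derived by comparison with vehicle-exposed cultures.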

[11] = NCI Yeast Anticancer Drug Screen. Data for the rad52 strain (AID 147);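 note: 0% = growth of vehicle-treated control cultures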; settings: S. cerevisiae rad52 mutant growth inhibition, active compounds read high
How it was run: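 Screen used a yeast mutant impaired in DNA repair. After compound exposure, growth was measured. Values reflect inhibition compared with vehicle-treated cells.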

[12] = NCI Yeast Anticancer Drug Screen. Data for the wt1 strain (AID 149);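 note: 0% = growth of vehicle-treated wt1 cultures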; settings: S. cerevisiae wt1 strain (SPY 50644) growth inhibition, active compounds read high
How it was run: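 Compounds are added to wt1 yeast cultures. Growth is then measured. Inhibition is expressed relative to vehicle-treated controls.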

[13] = NCI Yeast Anticancer Drug Screen. Data for the rad50EPP+ strain (AID 151);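 note: 0% = growth of vehicle-treated control cultures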; settings: S. cerevisiae rad50 mutant strain, active compounds read high
How it was run: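 Exposing the rad50EPP+ strain to each compound, growth was compared with vehicle-only cultures to give inhibition.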

[14] = NCI Yeast Anticancer Drug Screen. Data for the mgt1 strain (AID 153); settings: S. cerevisiae mgt1 mutant growth inhibition, active compounds read high
How it was run: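 Genetically defined yeast (mgt1) treated with compound; inhibition of growth expressed against vehicle-treated controls.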

[15] = NCI Yeast Anticancer Drug Screen. Data for the rad50 strain (AID 155);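 note: 0% = growth of vehicle-only cultures of the same strain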; settings: S. cerevisiae rad50 strain growth inhibition, active compounds read high
How it was run: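 Inhibition values express reduced yeast growth in compound-treated cultures relative to vehicle-treated controls.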

[16] = NCI Yeast Anticancer Drug Screen. Data for the rad18 strain (AID 177); settings: S. cerevisiae rad18 mutant growth inhibition, active compounds read high
How it was run: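 A genetically defined yeast mutant impaired in DNA damage repair was treated with test compounds, then its growth was measured against cultures receiving vehicle alone.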

[17] = at 5.0 µM (retest, dose inferred, filed as 0.5)
[18] = at 50.0 µM (retest, dose inferred, filed as 5.0)

Measured: growth inhibition

O=C(O)CCCOc1cc(Cl)c(Cl)cc1Cl
active: [1]; [18] 98% | [1]; at 50.0 µM 74.8% | [1]; at 100.0 µM 90% | [2]; at 100.0 µM 81% | [3]; at 50.0 µM 77.2% | [5]; at 50.0 µM 75.5% | [6]; at 50.0 µM 83.4% | [6]; at 100.0 µM 78% | [7]; at 100.0 µM 80% | [8]; at 100.0 µM 80% | [9]; at 100.0 µM 76% | [10]; [18] 99% | [10]; at 50.0 µM 78.7%
inactive: [1]; [17] 52% | [1]; at 11.0 µM 4% | [1]; at 33.0 µM 34% | [2]; at 1.2 µM -13% | [2]; at 3.7 µM -4% | [2]; at 11.0 µM -4% | [2]; at 33.0 µM 17% | [3]; [17] -17% | [3]; [18] 18% | [4]; at 1.2 µM 0% | [4]; at 3.7 µM -15% | [4]; at 11.0 µM -11% | [4]; at 33.0 µM 4% | [4]; at 100.0 µM 60% | [5]; [17] 10% | [5]; [18] 47% | [6]; at 1.2 µM -6% | [6]; at 3.7 µM -3% | [6]; [17] 28% | [6]; at 11.0 µM -2% | [6]; at 33.0 µM 43% | [6]; [18] 52% | [7]; at 1.2 µM -6% | [7]; at 3.7 µM -11% | [7]; at 11.0 µM -4% | [7]; at 33.0 µM 30% | [8]; at 1.2 µM -20% | [8]; at 3.7 µM -27% | [8]; at 11.0 µM 2% | [8]; at 33.0 µM 40% | [9]; at 1.2 µM -13% | [9]; at 3.7 µM -18% | [9]; at 11.0 µM 2% | [9]; at 33.0 µM 43% | [10]; [17] 42%

Oc1ccc(Cl)cc1Cc1ccccc1
inactive: [11]; at 1.2 µM -21% | [11]; at 3.7 µM 4% | [12]; at 1.2 µM -41% | [12]; at 3.7 µM -11% | [12]; at 11.0 µM 60% | [13]; at 1.2 µM -52% | [13]; at 3.7 µM -15% | [13]; at 11.0 µM 28% | [14]; at 1.2 µM 11% | [14]; at 3.7 µM -2% | [15]; at 1.2 µM -46% | [15]; at 3.7 µM -43% | [15]; [17] 58% | [15]; at 11.0 µM 54% | [1]; at 1.2 µM -40% | [1]; at 3.7 µM 5% | [1]; [17] 54% | [2]; at 1.2 µM -23% | [2]; at 3.7 µM -23% | [2]; at 11.0 µM 54% | [3]; [17] -5% | [3]; [18] 44% | [4]; at 1.2 µM -11% | [4]; at 3.7 µM -30% | [5]; [17] 41% | [6]; at 1.2 µM -52% | [6]; at 3.7 µM -18% | [6]; [17] 36% | [7]; at 1.2 µM -53% | [7]; at 3.7 µM -16% | [7]; at 11.0 µM 54% | [8]; at 1.2 µM 12% | [8]; at 3.7 µM -9% | [8]; at 11.0 µM 69% | [9]; at 1.2 µM -23% | [9]; at 3.7 µM -17% | [9]; at 11.0 µM 66% | [10]; [17] 29%
active: [11]; at 11.0 µM 70% | [11]; at 33.0 µM 98% | [11]; at 100.0 µM 98% | [12]; at 33.0 µM 99% | [12]; at 100.0 µM 99% | [13]; at 33.0 µM 95% | [13]; at 100.0 µM 97% | [14]; at 11.0 µM 85% | [14]; at 33.0 µM 98% | [14]; at 100.0 µM 99% | [15]; at 33.0 µM 98% | [15]; [18] 86% | [15]; at 50.0 µM 92% | [15]; at 100.0 µM 98% | [1]; at 11.0 µM 77% | [1]; at 33.0 µM 84% | [1]; [18] 83% | [1]; at 50.0 µM 93.7% | [1]; at 100.0 µM 99% | [2]; at 33.0 µM 99% | [2]; at 100.0 µM 99% | [3]; at 50.0 µM 94.4% | [4]; at 11.0 µM 71% | [4]; at 33.0 µM 99% | [4]; at 100.0 µM 99% | [5]; [18] 99% | [5]; at 50.0 µM 92.9% | [6]; at 11.0 µM 70% | [6]; at 33.0 µM 100% | [6]; [18] 99% | [6]; at 50.0 µM 92.5% | [6]; at 100.0 µM 100% | [7]; at 33.0 µM 98% | [7]; at 100.0 µM 98% | [8]; at 33.0 µM 99% | [8]; at 100.0 µM 99% | [9]; at 33.0 µM 98% | [9]; at 100.0 µM 99% | [10]; [18] 70% | [10]; at 50.0 µM 93%

O=P(CCCCP(=O)(c1ccccc1)c1ccccc1)(c1ccccc1)c1ccccc1.[Cl][Sn]([Cl])([c]1ccccc1)[c]1ccccc1
inactive: [11]; at 1.2 µM -4% | [11]; at 3.7 µM 26% | [12]; at 1.2 µM -6% | [12]; at 3.7 µM 3% | [12]; at 11.0 µM 26% | [13]; at 1.2 µM 8% | [13]; at 3.7 µM -1% | [13]; at 11.0 µM 2% | [13]; at 33.0 µM 14% | [13]; at 100.0 µM 15% | [14]; at 1.2 µM 13% | [14]; at 3.7 µM 24% | [15]; at 1.2 µM 26% | [15]; at 3.7 µM 24% | [15]; [17] 66% | [1]; at 1.2 µM 11% | [1]; at 3.7 µM 22% | [1]; [17] 48% | [2]; at 1.2 µM 4% | [2]; at 3.7 µM 16% | [4]; at 1.2 µM -16% | [4]; at 3.7 µM -27% | [4]; at 11.0 µM 15% | [5]; [17] 15% | [6]; at 1.2 µM 7% | [6]; at 3.7 µM -3% | [6]; [17] 67% | [6]; at 11.0 µM 50% | [7]; at 1.2 µM -51% | [7]; at 3.7 µM -35% | [7]; at 11.0 µM 43% | [8]; at 1.2 µM 3% | [8]; at 3.7 µM 9% | [9]; at 1.2 µM 0% | [9]; at 3.7 µM 15% | [9]; at 11.0 µM 68% | [16]; at 1.2 µM 3% | [16]; at 3.7 µM 16%
active: [11]; at 11.0 µM 74% | [11]; at 33.0 µM 96% | [11]; at 100.0 µM 97% | [12]; at 33.0 µM 93% | [12]; at 100.0 µM 96% | [14]; at 11.0 µM 74% | [14]; at 33.0 µM 96% | [14]; at 100.0 µM 97% | [15]; at 11.0 µM 82% | [15]; at 33.0 µM 97% | [15]; [18] 98% | [15]; at 50.0 µM 85.7% | [15]; at 100.0 µM 97% | [1]; at 11.0 µM 70% | [1]; at 33.0 µM 95% | [1]; [18] 98% | [1]; at 50.0 µM 87.8% | [1]; at 100.0 µM 96% | [2]; at 11.0 µM 78% | [2]; at 33.0 µM 94% | [2]; at 100.0 µM 96% | [3]; [17] 83% | [3]; [18] 98% | [3]; at 50.0 µM 87.3% | [4]; at 33.0 µM 91% | [4]; at 100.0 µM 95% | [5]; [18] 97% | [5]; at 50.0 µM 81.8% | [6]; at 33.0 µM 93% | [6]; [18] 98% | [6]; at 50.0 µM 87.5% | [6]; at 100.0 µM 96% | [7]; at 33.0 µM 92% | [7]; at 100.0 µM 96% | [8]; at 11.0 µM 80% | [8]; at 33.0 µM 96% | [8]; at 100.0 µM 97% | [9]; at 33.0 µM 96% | [9]; at 100.0 µM 97% | [10]; [17] 84% | [10]; [18] 96% | [10]; at 50.0 µM 89.5% | [16]; at 11.0 µM 82% | [16]; at 33.0 µM 95% | [16]; at 100.0 µM 96%
